We go through 40 compounds from PubChem BioAssay (NCI).

Compounds without any hit were thinned out: in the full panel of roughly 83,000, 20% have a hit.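 Note: values are percent growth. 100 is the growth of untreated cells, values between 100 and 0 indicate rising inhibition; between -100 and 0 indicates cell death.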 Values without a mark were called inactive. Calls of active or inactive are those of the source.

For this experiment, the system named is TK-10 renal. The experiment can be described thus: NCI-60 one-dose screen, 48 h (100 = growth as untreated, 0 = no growth, -100 = all killed). Particulars: 10 µM unless noted. Here is the method: Growth inhibition of the TK-10 human tumor cell line is measured as a screen for anti-cancer activity. Cells are grown in 96 well plates and exposed to the test compound for 48 hours. Compounds are tested at a single concentration, which is 10^-5 M for most compounds. The reported endpoint is percent growth (GI% or GIPRCNT), where numbers from 0 - 100% represent growth inhibition, and numbers from -100% - 0 represent cell death. For example, a value of 40 represents 60% growth inhibition. A value of 0 means no net growth occurred over the course of the experiment. A value of -40 indicates 40% of cells at the beginning of the experiment died by the end of the experiment. A value of -100 means all cells are dead at the end of the experiment.
NCI-60 Human Tumor Cell Lines Screen was performed using the standard one-dose NCI protocol, which is described in more detail at https://dtp.cancer.gov/discovery_development/nci-60/default.htm.
Compounds with GIPRCNT values below 10 were considered active. Activity score was based on GIPRCNT using the following formula: […]
Score is 0 for GIPRCNT values of 100 or above, 50 for GIPRCNT values of 0, and 100 for GIPRCNT values of -100.
Take `CCCCCc1c(C)[nH]c(/C=C2\N=C(c3ccc[nH]3)C=C2Oc2ccccc2)c1C`: the growth was -62% [100 µM] (active).

In the case of `CCCCCCCCCCCCCCCCNC(=O)Nc1ccc2ccccc2c1`, the growth was 110%.

Consider `COc1ccc(OC)c(CCn2cncc2-c2c[nH]c3cc(Br)ccc23)c1`, for which the growth was 45.9%. On to `BrC1CC(Br)c2c1c1c(c3c2C(Br)CC3Br)C(Br)CC1Br` (stereo not given), for which the growth is 121%. For `COc1ccc2c(c1)sc1nc(-c3ccc(Br)cc3)cn12` the value was 133%. For `CC1CN(C2CCCCC2)C(=O)NC1=O` (stereo not given) the value was 101%; for `O=C(COc1ccc(/C=C2\Oc3ccc4ccccc4c3C2=O)cc1)c1ccc(Cl)cc1`, 114%; for `NS(=O)(=O)c1ccc(N2CC(c3nc4ccccc4[nH]3)CC2=O)cc1` (stereo not given), 128%. For `Cc1ccc(C(NC(=O)c2ccccc2)c2ccc3cccnc3c2O)cc1` (stereo not given) the value was 16%; for `O=C1c2cccc3c([N+](=O)[O-])ccc(c23)C(=O)N1CCCCl`, -50.2% [100 µM] (active); for `Nc1ccccc1C#Cc1ccccc1C#Cc1ccc(OCCCCCCOc2ccc(C#Cc3ccccc3C#Cc3ccccc3N)cc2)cc1`, 141%. Take `CN(C)c1ncnc2c1ncn2C1CCCCO1` (stereo not given): the growth is 101%. As to `O=C(Nc1nc2c(C(F)(F)F)cccc2s1)c1cc(Cl)ccc1O`, the growth is 10.2%. On to `COc1ccc2c(c1)sc1nc(-c3ccc(N(C)C)cc3)cn12`, for which the growth was 132%. In the case of `CSc1nc(N)c2c(n1)N(C)C=NS2(=O)=O`, the growth is 109%. On to `CCOC(=O)/C(=C/CC/C(C)=C/CC/C(C)=C/CCc1ccoc1)CC(=O)N1CCCCC1`, for which the growth was 63.7%.

Regarding `NS(=O)(=O)c1ccc(-n2ncc3c(N/N=C/c4ccccc4)ncnc32)cc1`, the growth was 93.6%. For `CN(C)CCC(=O)Nc1ccc(-n2cc(-c3cccc(NC(=S)Nc4cccc(-c5cn(-c6ccc(NC(=O)CCN(C)C)cc6)nn5)c4)c3)nn2)cc1` the value was 142%; for `O=[N+]([O-])c1ccc2[nH]cc(-c3c4ccccc4cc4[nH]c5ccc([N+](=O)[O-])cc5c34)c2c1`, 58.7%; for `COc1cc(-c2nc3nc4sc(C)c(C)c4c(=O)n3[nH]2)cc(OC)c1OC`, 110%. Take `COc1ccc(NC(=O)c2ccccc2-c2ccccc2)c(C(N)=O)c1`: the growth is 76.1%. Regarding `CCOC(=O)N1CCC(N=C2CSc3nnc(-c4cc(C(F)(F)F)cc(C(F)(F)F)c4)n3N2)CC1`, the growth was 14.9%. With `O=C1C(=O)c2c(nc3ccc(Cl)cn23)-c2ccccc21`, the growth was -86.3% (active). Turning to `NS(=O)(=O)N(c1cc(C(F)(F)F)cc(C(F)(F)F)c1)C1CCN(Cc2ccc(C(F)(F)F)cc2)CC1`, the growth is 67%.

In the case of `CN(C)CCCN=c1cc2c(=O)n(CCCN(C)C)c(=O)c3c(NCCCN(C)C)cc4c(O)n(CCCN(C)C)c(=O)c1c4c3-2`, the growth is 7.45% (active). In the case of `Nc1nc(NC2CC2)c2ncn(C3C=CC(CO)C3)c2n1` (stereo not given), the growth was 96.4%. As for `COc1cc(C2=NN(C=O)C(c3cccc(Nc4ccnc5cc(Cl)ccc45)c3)C2)cc(OC)c1OC` (stereo not given), the growth is 87.9%. Take `COC(=O)[C@H](CCCCNC(=O)OCc1ccccc1)NC(=O)[C@@H](NC(=O)Nc1cc(C(F)(F)F)cc(C(F)(F)F)c1)C(C)C`: the growth is -44% [100 µM] (active).

As to `COC(=O)[C@H](Cc1cn(C)cn1)NC(=O)[C@@H](NC(=O)Nc1cc(C(F)(F)F)cc(C(F)(F)F)c1)C(C)C`, the growth is -98.7% [100 µM] (active). For `OCCN1CCN(CCCN2c3ccccc3Sc3ccc(C(F)(F)F)cc32)CC1` the value was 4.29% (active); for `Nc1nc2c(nnn2Cc2ccc(Cl)c(Cl)c2)c(=O)[nH]1`, 103%. `O=C1NC(=O)/C(=C\c2ccco2)S1`: the growth is 102%. Take `O=C1OC(Oc2ccccc2)(c2ccccc2)c2ccccc21` (stereo not given): the growth is 109%. For the compound `N#CC1c2ccccc2C=CN1C(=O)N(c1ccccc1)c1ccccc1` (stereo not given), the growth was 32.1%. `Cc1ccc2nc(SCC(=O)Nc3ccc(-c4nc5ccccc5s4)c(Cl)c3)[nH]c2c1`: the growth is 109%. As to `O=C1Nc2ccc(Cl)cc2/C1=C/c1cccs1`, the growth was 120%. As for `O=Cc1ncc(-c2ccc(C(F)(F)F)cc2)c(NC2CCCCCC2)n1`, the growth was -94.9% [100 µM] (active).

Regarding `Cc1sc2nc(NCCc3cccs3)[nH]c(=O)c2c1C`, the growth is 96.8%.

Take `COc1cc2c(cc1OC)C(=O)/C(=C/c1cccc(OCC(=O)c3ccccc3)c1)C2`: the growth is 122%. Turning to `O=C(c1ccc(N2CCOCC2)cc1[N+](=O)[O-])N1CCOCC1`, the growth is 116%.
